ALDH1A1 block = qHTS Assay for Inhibitors of Aldehyde Dehydrogenase 1 (ALDH1A1); Aldehyde dehydrogenase 1A1 (Homo sapiens), P00352; Potency, µM (top dose mostly 75.3 µM), most hits filed as inhibitors; actives 7.3% (n = 220,000); Purified ALDH1A1, NADH fluorescence, propionaldehyde substrate; active means well fitted inhibition curve with a large enough effect, not every such curve was filed as active; inconclusive means small, poorly fitted or top-dose-only effect, or another doubt; inactive means no such curve, though single readings can be large or run the other way
IMPase Li cell = qHTS Assay for Identifying the Cell-Membrane Permeable IMPase Inhibitors: Potentiation with Lithium; Potency, µM (series often up to 59.4 µM), usual class: inhibitors; AID 1457, 2008; CHO-M1 cells, IP1 TR-FRET (IP-One), carbachol + lithium; actives 0.35% (n = 210,000);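 further: IP1 builds up when IMPase is blocked and the TR-FRET signal falls; nearly all actives have a fitted effect of over 50% in size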
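IP1 accumulation measured by competitive TR-FRET in lysed CHO-M1 cells after 30 min compound exposure at 37C, with a small lithium addition to potentiate weak responses. Hill-equation AC50 from ratio and donor-channel data.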
HPGD block = qHTS Assay for Inhibitors of HPGD (15-Hydroxyprostaglandin Dehydrogenase). Potency, µM, usual class: inhibitors. purified HPGD, NADH fluorescence kinetic, PGE2 substrate. actives 4.3% (n = 150,000). AID 894, 2007; active means well fitted inhibition curve with a large enough effect, not every such curve was filed as active; inconclusive means small, poorly fitted or top-dose-only effect, or another doubt; inactive means no such curve, though single readings can be large or run the other way
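NADH formation kinetics: reaction with 30 uM PGE2 and 1 mM NAD+ (final), 20 nM enzyme, Tris-HCl pH 8 with Tween 20, after 15 min compound preincubation at room temperature. Fluorescence change, last versus first of five reads.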
NPSR antag = qHTS Assay for Antagonists of the Neuropeptide S Receptor: cAMP Signal Transduction; CHO-NPSR cells, cAMP TR-FRET, antagonist mode; Potency, µM (doses to about 38.3 µM), usual class: inhibitors; actives 1% (n = 220,000); further: nearly all actives have a fitted effect of over 50% in size
Target sequence (Q6W5P4 whole entry, looked up): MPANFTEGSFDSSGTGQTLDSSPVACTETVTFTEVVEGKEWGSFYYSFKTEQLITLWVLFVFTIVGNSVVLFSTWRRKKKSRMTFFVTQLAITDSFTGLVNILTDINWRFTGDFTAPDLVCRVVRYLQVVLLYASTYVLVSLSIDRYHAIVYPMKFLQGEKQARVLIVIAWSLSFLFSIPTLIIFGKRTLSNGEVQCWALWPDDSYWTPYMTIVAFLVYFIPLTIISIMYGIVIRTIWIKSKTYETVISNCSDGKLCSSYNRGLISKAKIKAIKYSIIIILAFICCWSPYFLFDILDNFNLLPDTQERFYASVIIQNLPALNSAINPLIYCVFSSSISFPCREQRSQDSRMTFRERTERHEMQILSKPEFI
IMPase cell inh = qHTS Assay for Identifying the Cell-Membrane Permeable IMPase Inhibitors | CHO-M1 cells, IP1 accumulation, HTRF TR-FRET ratio | 120,000 tested, under 10 active | inhibition (IP1 accumulation), % at 46.1 µM | AID 901, 2007; active means well fitted curve in the direction sought with a large enough effect in the signal ratio, not every such curve was filed as active; inconclusive means small, poorly fitted or top-dose-only effect, or a change in a side signal; inactive means no such curve, though single readings can be large or run the other way; the % refers to the signal ratio;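 further: cells stimulated with carbachol in lithium chloride buffer; higher means more IMPase inhibition seen as more IP1 and lower FRET ratio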
Target sequence (P97697 whole entry, looked up): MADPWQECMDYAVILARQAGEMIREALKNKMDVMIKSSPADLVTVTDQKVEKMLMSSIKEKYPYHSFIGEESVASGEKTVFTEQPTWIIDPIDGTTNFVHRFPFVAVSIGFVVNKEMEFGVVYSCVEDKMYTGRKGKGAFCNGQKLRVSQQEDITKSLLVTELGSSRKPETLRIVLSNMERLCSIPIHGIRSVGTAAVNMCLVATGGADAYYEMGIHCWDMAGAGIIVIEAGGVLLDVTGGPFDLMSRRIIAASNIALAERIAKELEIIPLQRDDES
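Elevated IP1 in lysates lowers TR-FRET signal (665/620 ratio and 620 channel reported). Cells were CHO-M1, given carbachol (50 uM as added) plus 50mM LiCl, pH 7.4, 30 min, 37C; compounds titrated up to 46 uM; AC50 by Hill equation.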
PNC assembly inh = High Content Assay for Compounds that inhibit the Assembly of the Perinucleolar Compartment; PC3M PTB-GFP, PNC prevalence imaging, 16 h; active compounds read low; activity change (PNC), negative = inhibition, % at 10 µM; actives 3.1% (n = 140,000); AID 2417, 2010;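 active means readout at or below -70, meaning at least 70% loss of cells showing the perinucleolar compartment, a nuclear body marking cancer cells; inconclusive means readout between -30 and a set limit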
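PC3M cells stably expressing PTB-GFP, 750–1000 cells/well, treated 16 h at 37 °C with compound (23 nl of library stock), in duplicate. After paraformaldehyde fixation and Hoechst stain, imaged at 20x; PNC prevalence scored by image analysis.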
Numbers stand for hits; . = inactive; ? = inconclusive; / = no result given; ! = not active in a repeat; [ ] = another dose, or the depositor's remark. Rows were chosen to be rich in hits. Some 11% of all compounds tested hit in one or more screens of this group. Unless noted, the call rests on the fitted dose curve; in most records, active means well fitted curve in the direction sought with a large enough effect; inconclusive means small, poorly fitted or top-dose-only effect, or another doubt; inactive means no such curve, though single readings can be large; an effect the other way counts as inactive or inconclusive.

SMILES | ALDH1A1 block | IMPase Li cell | HPGD block | NPSR antag | IMPase cell inh | PNC assembly inh
O=C(Nc1c(O)c2ccccc2oc1=O)c1ccccc1Cl | / | / | / | / | . | /
NCCNC(=S)S | 3.2µM | . | 3.5µM | / | / | /
Cc1nnc(SCc2ccon2)n1-c1ccccc1 | . | . | . | . | . | .
COc1ccc(OC(C)C(=O)Nc2cccc(F)c2)cc1 (stereo not drawn) | . | . | / | . | / | /
Cc1cc(S(=O)(=O)N2CCCC2)ccc1OCC(=O)N1CCC(C(N)=O)CC1 | ? | . | / | . | / | /
Cc1ccc2nc(NC(=O)c3ccccn3)sc2c1 | . | . | / | . | / | /
COc1ccccc1NC(=S)N(Cc1ccccc1)Cc1cccs1 | . | . | / | . | / | /
O=C1C2C3C=CC(C3)C2C(=O)N1/N=C/c1ccc(-c2ccccc2[N+](=O)[O-])o1 (stereo not drawn) | 2.2µM | . | . | . | / | ?
CSC(=NC#N)N1CCN(c2ccc([N+](=O)[O-])cc2)CC1 | 18µM | . | / | . | / | /
COc1ccc(-n2c(O)c(/C=N/NS(=O)(=O)c3ccc(C)cc3)c3ccccc3c2=O)cc1OC | ? | . | . | . | / | .
COc1ccc(CCNC(=O)COc2ccc(-c3ccccc3)cc2)cc1OC | . | 10µM | . | . | . | .
O=C(NCc1ccco1)c1cc(-c2cccs2)on1 | 22µM | ? | ? | . | . | .
COC(=O)NNS(=O)(=O)c1ccc(C)cc1 | . | . | . | . | / | -99
NC(=O)/C(=N\OC(=O)c1ccco1)c1nc(-c2ccc(Br)cc2)cs1 | 12.6µM | . | 12.6µM | . | . | .
NS(=O)(=O)c1ccc(NS(=O)(=O)c2ccc(NC(=S)Nc3ccccc3)cc2)cc1 | ? | . | . | . | . | .
Cc1ccc(NS(=O)(=O)c2cc(NC(=O)c3ccc4c(c3)NC(=O)CS4)ccc2C)c(C)c1 | 14µM | . | / | . | / | /
O=C(c1ccccc1[N+](=O)[O-])N1CCc2ccccc2C1 | . | . | 13µM | . | / | .
CNC(=S)N1CCN(c2cccc(OC)c2)CC1 | . | . | . | . | . | .
Cc1ccccc1C(=O)Nc1cccc(C(=O)N/N=C/c2cc(Cl)cc([N+](=O)[O-])c2O)c1 | 1.3µM | . | / | . | / | /
COc1ccc(CCN2CC34C=CC(O3)C(C(=O)NCc3ccccc3)C4C2=O)cc1OC (stereo not drawn) | . | . | 10µM | . | . | .
COc1ccc2[nH]cc(C(=O)CN3CCN(C4CCCCC4)CC3)c2c1 | 25.1µM | . | . | . | . | .
CC(=O)c1cccc(NC(=O)Cc2ccc3c(c2)CCCC3)c1 | 12.6µM | . | 25.1µM | . | . | .
COc1cc(OC)nc(NC(=O)CS(=O)(=O)c2ccccc2)n1 | . | . | . | . | . | -119
COc1ccc(CN(C(=O)c2ccco2)c2ccccc2)cc1 | . | . | . | . | . | .
CCSc1nnc(NC(=O)C(CC)(C(F)(F)F)C(F)(F)F)s1 | . | . | . | . | . | .
SMILES | ALDH1A1 block | IMPase Li cell | HPGD block | NPSR antag | IMPase cell inh | PNC assembly inh
O=c1[nH]c2c(cnn2-c2ccc(Cl)cc2)c(=O)n1-c1cccc(Cl)c1 | . | / | / | . | / | /
CC(C)(C)c1ccc(OCC(=O)NCc2ccco2)cc1 | . | . | . | . | . | .
COc1cc(N(C)C)c([N+](=O)[O-])cc1C(=O)N1CCOCC1 | . | . | / | . | / | /
CSc1nc(-c2ccccc2)[nH]c(=S)c1C(C)=O | . | . | . | . | . | .
CCc1ccccc1N1CSC2=C(C#N)C(c3ccccc3F)CC(=O)N2C1 (stereo not drawn) | 2.82µM | . | 5.62µM | . | . | ?
C=CCn1c(O)c(N=O)c2ccccc21 | / | / | / | . | / | /
Nc1nonc1-n1nnc(C(=O)c2ccccc2)c1-c1ccccc1 | 2.8µM | . | . | . | . | ?
COc1cccc(-c2nnc3sc(-c4ccccn4)nn23)c1 | . | . | 22µM | ? | . | .
Cc1cccc(-n2c(Cn3nc(C)c([N+](=O)[O-])c3C)n[nH]c2=S)c1 | 25µM | . | . | . | . | .
O=C(O)c1cccc(NC(=S)NC(NC(=O)c2cccc([N+](=O)[O-])c2)C(Cl)(Cl)Cl)c1 (stereo not drawn) | / | / | / | . | / | /
Cc1nn(-c2ccccc2)c2sc(C(=O)N3CCCCC3)cc12 | 1.78µM | . | 3.98µM | ? | . | .
Cc1ccc2cc(CN(CC3CCCO3)S(=O)(=O)c3ccccc3)c3nnnn3c2c1 (stereo not drawn) | 7.1µM | . | . | ? | . | -100
O=C(OCC(=O)N1CCc2ccccc2C1)c1ccc(N2CCOCC2)c([N+](=O)[O-])c1 | 20µM | / | / | . | . | .
CCN(CC)c1ccc(NC(=O)COc2ccc(C)cc2)cc1 | . | . | . | . | . | ?
Cc1ccnc(N=Cc2nc(-c3ccccc3Br)oc2O)c1 | 4µM | . | / | . | / | /
S=c1[nH]nc(CSCCOc2ccc(Cl)cc2Cl)o1 | 0.1µM | / | / | . | / | /
CCS(=O)(=O)N1Cc2ccccc2CC1C(=O)N1CCN(c2cccc(C)c2C)CC1 (stereo not drawn) | ? | . | . | . | . | .
Cc1ccc(OCC(=O)N2CCN(S(=O)(=O)c3ccc(Cl)cc3)CC2)c([N+](=O)[O-])n1 | ? | / | / | . | . | ?
O=C(COC(=O)CN1C(=O)C(=O)c2ccccc21)OCN1C(=O)c2ccccc2C1=O | 0.089µM | . | . | . | / | .
Cc1c(NC(=O)C(C)OC(=O)c2ccc(Cl)nc2)c(=O)n(-c2ccccc2)n1C (stereo not drawn) | . | . | . | . | / | ?
CCCC1(c2ccccc2)NC(=O)N(CC(=O)Nc2cc(C)on2)C1=O (stereo not drawn) | . | . | / | . | / | /
CN(C(=O)c1ccncc1)c1nnc(-c2cnccn2)s1 | . | . | . | . | . | .
CC1CCCC(NC(=O)CSc2ccc(F)cc2)C1C (stereo not drawn) | ? | . | / | . | / | /
Oc1ccc(Cl)cc1-c1cc(-c2ccco2)[nH]n1 | ? | . | 25µM | . | . | .
CC[C@H](C)C(=O)O[C@H]1CCC=C2C=C[C@H](C)[C@H](CC[C@@H]3C[C@@H](O)CC(=O)O3)[C@H]21 | ? | . | / | 16µM! | / | /
COc1ccc(C(=O)NNc2ccccc2)cc1OC | 22µM | . | ? | . | . | .
CCC(=O)/C=C1/Sc2ccccc2N1CC | 3.5µM | . | 28µM | . | . | .
CCc1ccc(N2CC(C(=O)Nc3ccccc3F)CC2=O)cc1 (stereo not drawn) | . | . | . | . | . | .
CN(c1ccccc1C(=O)Nc1ccc(S(=O)(=O)N2CCCC2)cc1)S(C)(=O)=O | 12.6µM | . | . | . | . | .
CCCn1cnc2c(c1=O)c1nc3ccccc3nc1n2Cc1ccccc1OC | 4µM | . | ? | . | . | ?

Compound activity from PubChem.
